# From PubChem BioAssay AID686979 (National Center for Advancing Translational Sciences (NCATS), 2013)
# The whole screen tested about 420,000 compounds, of which about 50,000 (12%) were called active. Another 26% or so got no clear call; they are omitted. Calls follow the shape of the dose curve; as a rule, active = well fitted inhibition curve with a large enough effect; inconclusive = small, poorly fitted or top-dose-only effect; inactive = flat fitted curve, though single readings scatter. This excerpt belongs to a sample that is enriched for actives.
# Experiment: qHTS for Inhibitors of human tyrosyl-DNA phosphodiesterase 1 (TDP1): qHTS in cells in presence of CPT; also: nearly all actives have a fitted effect of over 55% in size
# Conditions: chicken DT40 Tdp1-/-;hTDP1 cells + 20 nM CPT, ATP luminescence, 48 h; series mostly up to 46.2 µM; activity change, negative = growth inhibition: at the top concentration
# Procedure, shortened: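 Cell growth measured by CellTiter-Glo luminescence after a minimum 48 h, 37 C compound exposure with 20 nM CPT in Tdp1-knockout DT40 cells stably expressing hTDP1, seeded 400/well; qHTS titration format.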
# % is scaled to controls: 0 for no effect and ±100 for the full control effect; potency is read from the fitted curve at half-maximal effect.
SMILES,"activity change, negative = growth inhibition",Potency
CCc1nc2ccc(C(=O)N3CCN(c4cccc(Cl)c4)CC3)cc2nc1CC,-30.4% (inactive),
CC1(C)CC(CNCCC(c2ccc(F)cc2)c2ccco2)CCO1 (stereo unspecified),,25.9 µM (active)
CC(C)c1cc(C(=O)O)n[nH]1,2.99% (inactive),
CC(=O)Cn1cnc2c(cnn2-c2ccccc2)c1=O,6.92% (inactive),
CCOC(=O)C1=NN(c2ccc(Cl)cc2)/C(=C/C2=NCCc3cc(OC)c(OC)cc32)S1,-21.4% (inactive),
CC(C)(C)OC(=O)NNc1c2ccccc2nc2ccccc12,,16.4 µM (active)
Cc1ccc(Cl)c(NC(=O)CN(C)CC(=O)Nc2ccc(F)c(F)c2F)c1Cl,-27.2% (inactive),
CC(NC(=S)Nc1ccc(OC(F)F)cc1)c1ccc(F)cc1 (stereo unspecified),,14.6 µM (active)
CCN(CC(=O)NCc1cccs1)S(=O)(=O)c1ccc(NC(C)=O)cc1,-7.88% (inactive),
Cc1ccc(O)c(NC(=O)CCS(=O)(=O)c2nc(-c3ccc4c(c3)OCO4)cc(C(F)(F)F)n2)c1,,8.2 µM (active)
O=C(Nc1ccc(Oc2ccccc2)cc1)C1CCN(S(=O)(=O)c2ccc(Cl)cc2)CC1,-17.6% (inactive),
O=C(CCNC(=O)Cn1ccc2ccccc2c1=O)NCCC1=CCCCC1,2.96% (inactive),
COc1cccc(COC(=O)C2CCN(S(=O)(=O)c3ccc(Cl)cc3)CC2)c1OC,-13.8% (inactive),
Cc1ccc(NNC(=O)c2cccs2)cc1Cl,-23.8% (inactive),
O=C(CCN1C(=O)c2ccncc2C1=O)Nc1cc(F)ccc1F,-2.86% (inactive),
Cc1cc(C(=O)NC2CCN(Cc3ccccc3)CC2)n[nH]1,1.51% (inactive),
COc1cccc(CN2CCC(C(=O)NC(c3ccc4c(c3)OCO4)c3ccccn3)CC2)c1 (stereo unspecified),1.86% (inactive),
COc1ccc(CCNC(=O)Cn2c(=O)n(-c3ccccc3)c(=O)c3c(C)c(C)sc32)cc1OC,-27.4% (inactive),
O=C(NCCN1CCOCC1)c1cc(-c2cccs2)nc2ccccc12,-6.74% (inactive),
CCN(C(=O)COC(=O)c1c(C)nn(-c2ccccc2)c1Cl)c1c(N)n(Cc2ccccc2)c(=O)[nH]c1=O,7.19% (inactive),
CCc1cccc(C)c1NC(=O)COC(=O)CC1CCCC1,1.82% (inactive),
CCCS(=O)(=O)NC(=O)C1(C)CCCN(C(=O)c2ccnc(Cl)c2)C1 (stereo unspecified),-7.91% (inactive),
CCCCOc1ccc(NC(=O)c2cc3c(n(-c4ccc(Cl)cc4)c2=O)CCCC3=O)cc1,-1.03% (inactive),
CCOc1ccc(-c2nc(N)ncc2-c2ccccc2OC)c(O)c1,,20.6 µM (active)
CCOc1ccc2[nH]c(=O)c(CN(CCCO)C(C)=O)cc2c1,7.64% (inactive),
CN(C)c1ccc(C2N(C)C(=O)c3ccccc3N2C)cc1 (stereo unspecified),-15.1% (inactive),

SMILES,"activity change, negative = growth inhibition",Potency
CSc1ncccc1C(=O)NCc1ccccc1Cl,11.7% (inactive),
CCOc1ccccc1CNC(=O)C1CCCN(S(=O)(=O)c2ccc3c(ccn3C)c2)C1 (stereo unspecified),,14.6 µM (active)
COCCn1cnnc1SCC(=O)Nc1cccc(S(=O)(=O)N2CCCCC2)c1,-15.9% (inactive),
O=C(NCCN1CCOCC1)c1cc(Sc2cccc(Cl)c2)nc2ccccc12,-34% (inactive),
CCOC(=O)c1cccc(NC(=O)c2cc(CN3CCCC3)on2)c1,-20.3% (inactive),
Cc1cccc(NC(=O)C2CC(=O)OC23CCCC3)c1 (stereo unspecified),-2.24% (inactive),
O=C(CN1CCN(S(=O)(=O)/C=C/c2ccccc2)CC1)Nc1ccc(N2CCOCC2)cc1,4.47% (inactive),
CC(=O)c1ccc(NC(c2ccc(F)cc2)c2nnc(-c3ccccc3)o2)cc1 (stereo unspecified),,9.2 µM (active)
COc1ccccc1/C=C/CN1CCC(CO)(Cc2ccccc2)CC1,-38.5% (inactive),
O=C(c1cccc([N+](=O)[O-])c1)N1CCN(C(=O)c2ccco2)CC1,3.27% (inactive),
O=C(NCc1csc(-c2cccs2)n1)C1CC1,5.77% (inactive),
COc1ccc(/C=C/C(=O)c2cc(Br)ccc(=O)c2O)cc1,,14.6 µM (active)
COCCCC1CCN(C(=O)C2CCC(=O)N(C3CCCCCC3)C2)CC1 (stereo unspecified),-49.8% (inactive),
CC(C)Oc1ccc(C(=O)Nc2cc(=O)n(C)c(=O)n2C)cc1,18.5% (inactive),
OC(COc1ccc(Br)cc1)CN1CCCC1 (stereo unspecified),-4.36% (inactive),
CCc1ccccc1OCC(=O)Nc1nnc(C2CC2)s1,-20.6% (inactive),
O=C(O)c1cccc(N=NN2CCCCCC2)c1,6.37% (inactive),
COc1cccc(OCCn2c(-c3ccc(Br)cc3)nc3ccccc3c2=O)c1,-9.2% (inactive),
COCCCNC(=S)N(Cc1ccccc1)Cc1ccc(F)cc1,-7.85% (inactive),
CC1=NNC(=O)C1CCC(=O)N/N=C\c1ccc(Cl)c(Cl)c1 (stereo unspecified),1.5% (inactive),
COc1ccc(CCOC(=O)CNC(=O)c2ccc(Cl)cc2Cl)cc1,2.02% (inactive),
COCC1CCCCN1C(=O)c1cc(COc2ccc(C)c(C)c2)on1 (stereo unspecified),,20.6 µM (active)
COc1ccc(C(=O)NCCn2nc(C)cc2C)cc1OC1CCN(C(C)=O)CC1,-1.37% (inactive),
CCNc1nc(NCC)nc(N/N=C/c2ccc(O)c(OC)c2)n1,-23% (inactive),
Cc1ccc(-c2csc(NC(=O)Cc3cccs3)n2)cc1C,-14.1% (inactive),
